Laboratory results: PubChem BioAssay AID485317 (Broad Institute, 2010)
Out of some 290,000 compounds screened, about 11,000 (3.8%) were called active.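 How the source made its calls: active means mean replicate inhibition above about 79%, with every replicate also reaching it (limit read from the data); inconclusive means only one of the two criteria met; inactive means mean below limit and not every replicate reaching it.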 This excerpt belongs to a sample that is enriched for actives.

Each compound was assayed against FAD-linked sulfhydryl oxidase ALR (Homo sapiens) (UniProt P55789) (assay: inhibitors of human ALR sulfhydryl oxidase, primary screen, biochemical, H2O2 detection, HRP-luminol luminescence, single point (AID 485317)). Conditions: purified ALR, DTT oxidation, hits give high values, concentration not given here.
Chain of FAD-linked sulfhydryl oxidase ALR (Homo sapiens) (P55789 whole entry, looked up): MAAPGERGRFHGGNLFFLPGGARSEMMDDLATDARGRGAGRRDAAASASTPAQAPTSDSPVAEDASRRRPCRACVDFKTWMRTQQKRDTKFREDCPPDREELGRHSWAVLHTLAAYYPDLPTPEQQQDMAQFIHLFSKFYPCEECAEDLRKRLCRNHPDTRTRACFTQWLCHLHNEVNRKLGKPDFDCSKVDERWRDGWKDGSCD

Row | SMILES | inhibition
1 | CCn1nc(C(=O)NNC(=O)C2CSC3(C)CCC(=O)N23)c2ccccc2c1=O (stereo unspecified) | -0.847% (inactive)
2 | CC[C@@H]1Cc2cc(O)ccc2C2=C1c1ccc(O)cc1C[C@H]2CC | 97.9% (active)
3 | COc1ccc(-c2nnc(SCC(=O)Nc3cccnc3Cl)n2C)cc1 | -3.14% (inactive)
4 | CCN(CC(=O)Nc1cccc(S(=O)(=O)N2CCCCC2)c1)Cc1ccccc1 | -23.2% (inactive)
5 | Cc1cc(C)c(S(=O)(=O)N2CCCC2CNC(=O)c2ccc3c(c2)OCO3)c(C)c1 (stereo unspecified) | 0.666% (inactive)
6 | CCc1nnc(NS(=O)(=O)c2ccc(NS(=O)(=O)c3ccccc3)cc2)s1 | 35.6% (inactive)
7 | Cc1ccc(C)c(S(=O)(=O)N2CCN(c3ncnc4sccc34)CC2)c1 | -13.7% (inactive)
8 | Nc1nc(SCC(=O)Nc2ccc(Cl)c([N+](=O)[O-])c2)n[nH]1 | -3.76% (inactive)
9 | CCN(CC)CCCNC(=O)CCc1ccccc1 | -4.98% (inactive)
10 | COc1ccc(C(=O)NC(=S)NC2CCCCC2)cc1 | 3.44% (inactive)
11 | O=C(COC(=O)c1ccc(O)cc1O)c1ccc2c(c1)OCCO2 | 9.5% (inactive)
12 | O=C(CNC(=O)C1COc2ccccc2O1)N/N=C/c1cc(Br)c(O)c(Br)c1 (stereo unspecified) | 66.1% (inactive)
13 | Cc1ccsc1C(=O)NNC(=O)COc1ccc(Br)cc1 | -3.21% (inactive)
14 | O=C1C=C(c2cccc(Cl)c2O)C[C@@H](c2ccc(F)cc2)C1 | 19.8% (inactive)
15 | CC(=O)c1ccc(S(=O)(=O)Nc2ccc(-c3ccc4nncn4n3)cc2)cc1 | -13.1% (inactive)
16 | Cc1cc(O)ccc1NC1=CC(=O)CC(C)(C)C1 | 92.3% (active)
17 | COc1ccc(C2CC(c3cccs3)=NN2c2ccccc2)cc1 (stereo unspecified) | 97.6% (active)
18 | Cc1cccc(C(=O)N2CCC(c3nc4ccccc4s3)CC2)c1 | -11.6% (inactive)
19 | CCN(CC(=O)NC(C)C)C(=O)c1cc(S(=O)(=O)N2CCCCC2)ccc1N1CCCCC1 | -1.75% (inactive)
20 | O=C(CN1CCOc2ccccc21)N1CCC(Cc2ccccc2)CC1 | 98.1% (active)
21 | COc1ccc(NC(=O)CN(C)C(=O)Cc2coc3cc(C)c(C)cc23)cc1 | 0.212% (inactive)
22 | Nc1nc(SCC(=O)NN(c2ccccc2)c2ccccc2)n[nH]1 | 87.6% (active)
23 | O=S(=O)(Nc1ccc2nc(-c3ccco3)[nH]c2c1)c1ccccc1 | 88.8% (active)
24 | O=C(c1cc(-c2ccc(O)cc2)on1)N1CCCc2ccccc21 | 98.8% (active)

Row | SMILES | inhibition
25 | COc1ccccc1-c1nn(Cc2ccccc2)cc1C(=O)N1CCN(c2ncccn2)CC1 | 1.87% (inactive)
26 | COc1ccc(N/N=C2/CCCCC2=O)cc1 | 99.4% (active)
27 | CCCN(CC(=O)NC(=O)NC1CCCCC1)CC(=O)Nc1cc(Cl)ccc1Cl | -2.78% (inactive)
28 | COc1ccccc1N1N=C(c2cccs2)CC1c1ccccc1 (stereo unspecified) | 97.2% (active)
29 | Cc1ccc2c(c1)NC(=O)[C@@]1(C)[C@@H](c3ccccc3)[C@H]3COc4ccc(Cl)cc4[C@@H]3N1C2=O | 0.863% (inactive)
30 | c1csc(-c2cn3c(n2)SCC3)c1 | 92.3% (active)
31 | COc1ccc(C2NC(=O)c3ccccc3N2)cc1 (stereo unspecified) | 0.0966% (inactive)
32 | CC1CCc2[nH]c3ccc(C(=O)N(C)CC(=O)Nc4cccc(F)c4)cc3c2C1 (stereo unspecified) | 2.5% (inactive)
33 | CN1C(=O)/C(=C/c2ccco2)SC1=Nc1cccc(C(=O)O)c1 | 1.79% (inactive)
34 | COc1cc(OC)cc(C(=O)NC(C(=O)N2CCC2)C(C)C)c1 (stereo unspecified) | 3.67% (inactive)
35 | CCCc1cc(-c2n[nH]c(=S)n2Cc2ccccc2)cs1 | 49.7% (inactive)
36 | Nc1nnnn1CC(=O)N/N=C/c1ccc(-c2cccc(Cl)c2)o1 | -10.4% (inactive)
37 | CCN1C(=O)[C@H]2[C@@H](c3ccc(-c4ccc(F)cc4)cc3)N[C@@](Cc3ccccc3)(C(=O)OC)[C@H]2C1=O | -2.13% (inactive)
38 | COc1cc(NC(=O)CSC(=S)N2CCCC2)c(OC)cc1Cl | -2.05% (inactive)
39 | CC(C)NC(=O)c1ccccc1S(=O)c1ccccc1C#N (stereo unspecified) | 99.6% (active)
40 | COc1ccccc1NC(=O)/C=C/C(=O)O | -9.66% (inactive)
41 | Cc1nn(Cc2ccccc2)c(C)c1C(=O)N1CCN(CC(=O)Nc2ccccc2Cl)CC1 | -4.78% (inactive)
42 | Cc1ccc(NC(=O)N2CCC(c3nc4c(nnn4Cc4c(F)cccc4Cl)c(=O)[nH]3)CC2)cc1 | -5.17% (inactive)
43 | C/C=C/c1ccc(OCC(=O)NNC(=O)CN(C)S(=O)(=O)c2ccc(C)cc2)c(OC)c1 | -17.6% (inactive)
44 | O=C(NCCc1ccc(Cl)cc1)c1cccc(N2CCCC2=O)c1 | 2.63% (inactive)
45 | COc1cc(/C=C2\Oc3ccc(C#Cc4ccc(O)cc4)cc3C2=O)cc(OC)c1 | 4.14% (inactive)
46 | Cc1nn(C)c(C)c1NS(=O)(=O)c1ccc(OC(F)(F)F)cc1 | -3.04% (inactive)
47 | COc1cccc(NC(=O)C(=O)c2cn(CC(=O)N3CCOCC3)c3ccccc23)c1 | 4.42% (inactive)
48 | COC(=O)C1=C(C)N(Cc2ccccc2)C(=NCCCOC(C)C)N[C@H]1c1ccccc1 | -6.98% (inactive)

Row | SMILES | inhibition
49 | COc1cccc(-c2nn(-c3ccccc3)cc2/C=C(\C#N)C(=O)NCCCn2ccnc2)c1 | -6.12% (inactive)
50 | CC(=O)c1nn(-c2ccc(C)cc2)cc1C(=O)c1cccc(Br)c1 | -13.6% (inactive)
51 | Cc1ccc(OCc2cc(C(=O)N(C)CCn3ccnc3C)no2)cc1C | -0.532% (inactive)
52 | CC(=O)NC1C(OCc2ccccc2)OC(COC(C)=O)C(OC(C)=O)C1OC(C)=O (stereo unspecified) | -6.67% (inactive)
53 | O=C(COC(=O)COc1ccccc1F)Nc1cccc(S(=O)(=O)N2CCCCC2)c1 | -10.2% (inactive)
54 | CC1CCCCC1NC(=O)/C(C#N)=C/C=C/c1ccccc1[N+](=O)[O-] (stereo unspecified) | 97.6% (active)
55 | CN(CC(=O)NC1CCCCC1)S(=O)(=O)c1ccc(Br)s1 | -15% (inactive)
56 | Cc1cc(C)c(C#N)c(SCC(=O)Nc2ccccc2)n1 | -3.28% (inactive)
57 | CCCCN(CC)CCCNC(=O)c1ccc(CSc2nc3ccncc3[nH]2)cc1 | 98.4% (active)
58 | O=C(O)C(c1ccccc1)N1C(=O)/C(=C\c2ccc(-c3cccc(Cl)c3)o2)SC1=S (stereo unspecified) | 98.2% (active)
59 | CC(C)n1c(-c2cccs2)nc2ccccc21 | -15.2% (inactive)
60 | COc1ccc2c(c1)C=CC1(O2)N(CCO)c2ccccc2C1(C)C (stereo unspecified) | -8.22% (inactive)
61 | CC1(C)CC(=O)c2ccc(O)cc2O1 | 0.168% (inactive)
62 | O=C(NCc1ccccc1CN1CCCC1)C1CCN(S(=O)(=O)c2ccc(Cl)cc2)CC1 | 2.81% (inactive)
63 | Fc1ccccc1/C=N/Nc1cc(N2CCCCC2)ncn1 | -6.88% (inactive)
64 | O=C(CNC(=O)C12CC3CC(CC(C3)C1)C2)OCC(=O)N1CCCCC1 | -2.51% (inactive)
65 | Cc1ccc(C(=O)CNc2ccc(F)cc2)cc1 | -18.2% (inactive)
66 | COC(=O)c1ccc2c(=O)n(CCN3CCOCC3)c(SCC(=O)Nc3cccc(OC)c3)nc2c1 | 99.1% (active)
67 | Cc1ccc(NC(=O)CN(C)C(=O)c2ccc(Cl)c(S(=O)(=O)NCc3ccco3)c2)cc1 | -3.45% (inactive)
68 | CCN(c1ccccc1)S(=O)(=O)c1cccc(C(=O)NCc2ccccc2CN2CCOCC2)c1 | -5.99% (inactive)
69 | COc1ccc(NC(=O)CNc2cc(S(=O)(=O)N3CCOCC3)ccc2N2CCOCC2)c(OC)c1 | 1.23% (inactive)
70 | CN1C=CC=C/C1=C1\SC(=S)N(Cc2ccccc2)C1=O | -1.3% (inactive)
71 | Cc1ccsc1/C=C1\SC(N2CCOCC2)=NC1=O | -15.8% (inactive)
72 | O=C(CSc1nc2[nH]ncc2c(=O)[nH]1)Nc1ccc(F)cc1 | -2.71% (inactive)

Row | SMILES | inhibition
73 | NS(=O)(=O)c1ccc(CCNC(=O)COC(=O)COc2cccc(C(F)(F)F)c2)cc1 | -3.46% (inactive)
74 | Cn1c(CC2Sc3ccccc3NC2=O)nnc1SCC(=O)c1ccc(Cl)cc1 (stereo unspecified) | 92.8% (active)
75 | O=C(CCc1nc2sc3c(c2c(=O)[nH]1)CCCC3)NCC(=O)Nc1ccccc1Br | 18.6% (inactive)
76 | O=C(Nc1ccccc1Cl)/C(Cl)=C(\Cl)S(=O)c1ccccc1 (stereo unspecified) | 97.6% (active)
77 | CCCCCCCNC(=O)C1(CC2CC(c3cccc(Br)c3)=NO2)CCN(C(=O)c2cc(OCC)c(OCC)c(OCC)c2)CC1 (stereo unspecified) | -9.32% (inactive)
78 | COCCN(CCOC)S(=O)(=O)NC[C@H]1O[C@@H](n2cnc3c(N)ncnc32)[C@H](O)[C@@H]1O | 2.26% (inactive)
79 | COc1cccc(-c2ccc3c(c2)S(=O)(=O)c2cccc(C(=O)O)c2C3=O)c1OC | -0.409% (inactive)
80 | CN(CC(=O)NC1CCN(Cc2ccccc2)CC1)S(=O)(=O)c1ccc(Cl)s1 | -2.03% (inactive)
81 | O=C(O)c1cccc(NC(=O)c2cc(-c3cccc(Cl)c3)nc3ccccc23)c1 | 98.6% (active)
82 | Cc1ccc(S(=O)(=O)N2CCCCC2)cc1NC(=O)CCNC(=O)c1ccccc1 | -5.33% (inactive)
83 | CNS(=O)(=O)c1cnccc1N1CCN(c2cccc(C)c2)CC1 | 98.6% (active)
84 | CCOC(=O)C1(O)CC(C)=NN1C(=O)c1cccc(Br)c1 (stereo unspecified) | -4.22% (inactive)
85 | COc1ccc(C(=O)C2CCCN(C(=O)c3ccc(OC)o3)C2)c(C)c1 (stereo unspecified) | -4% (inactive)
86 | CC1(C)OC(=O)C(=CSc2ccc(C(C)(C)C)cc2)C(=O)O1 | 97.7% (active)
87 | CCC1=Nc2cc(C(=O)NCCN3CCCC3)ccc2Sc2ccc(C)cc21 | -17.3% (inactive)
88 | CC(C)(C)C1C/C(=C/c2ccco2)C(=O)/C(=C/c2ccco2)C1 (stereo unspecified) | 96.3% (active)
89 | COc1ccc(S(=O)(=O)Nc2ccc3c(c2)OCO3)cc1Cl | 9.92% (inactive)
90 | O=C(CSc1nc2ccccc2s1)Nc1ccc(C(=O)O)cc1 | -1.73% (inactive)
91 | Cc1cc(=O)[nH]c(N/N=C/c2ccc3c(c2)OCCO3)n1 | 17.8% (inactive)
92 | CCOC(=O)C1CCN(S(=O)(=O)c2ccc3c(c2)N(C(C)=O)CCO3)CC1 | 25.7% (inactive)
93 | CCOC(=O)C1CCCN(C(=O)CSc2nnc3nc(C)cc(C)n23)C1 (stereo unspecified) | -0.482% (inactive)
94 | C=CCC[C@H](Cc1ccc(F)cc1)C(=O)OC[C@H](C)NC(=O)[C@H](CC=C)CC(=O)N(CCO)Cc1ccccc1 | 2.24% (inactive)
95 | CSc1ncccc1C(=O)Nc1cccc(S(=O)(=O)N2CCOCC2)c1 | -2.48% (inactive)
96 | Nc1scc(-c2ccncc2)c1Cl | 98.8% (active)
